According to PubChem BioAssay (NCI):
Compounds without any hit were thinned out: in the full panel of roughly 79,000, 15% have a hit. The source made the active and inactive calls. No stated cut-off is given here; in the data, active means growth inhibition above about 70%; inactive means the rest.

Legend:
[1] = NCI Yeast Anticancer Drug Screen. Data for the rad50 strain (AID 155);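 further: 0% = growth of vehicle-only cultures of the same strain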; details: S. cerevisiae rad50 strain growth inhibition; at 50.0 µM; active compounds read high
Summary of the method: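 A DNA repair-deficient yeast mutant serves as the test organism; compound-induced growth inhibition is calculated against vehicle-treated cells.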

[2] = NCI Yeast Anticancer Drug Screen. Data for the mec2-1 strain (AID 157); details: S. cerevisiae mec2-1 strain, at 50.0 µM, active compounds read high
Summary of the method: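 Strain: mec2-1 (DNA repair/cell cycle alteration). Compound exposure, then growth measured; inhibition expressed relative to vehicle.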

[3] = NCI Yeast Anticancer Drug Screen. Data for the sgs1 mgt1 strain (AID 161);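 further: 0% = growth of cultures given vehicle only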; details: S. cerevisiae sgs1 mgt1 strain, at 50.0 µM, active compounds read high
Summary of the method: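 Mutant yeast exposed to compound; growth scored against vehicle-only wells.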

[4] = NCI Yeast Anticancer Drug Screen. Data for the cln2 rad14 strain (AID 165);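 further: 0% = growth equal to vehicle treated cultures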; details: S. cerevisiae cln2 rad14 strain, at 50.0 µM, active compounds read high
Summary of the method: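 Compounds are applied to the cln2 rad14 yeast strain, and growth is then compared with that of vehicle-treated cultures to give inhibition.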

[5] = NCI Yeast Anticancer Drug Screen. Data for the bub3 strain (AID 167); details: S. cerevisiae bub3 mutant strain, at 50.0 µM, active compounds read high
Summary of the method: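 Inhibition values come from growth of compound-treated mutant yeast normalised to vehicle-treated controls.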

[6] = NCI Yeast Anticancer Drug Screen. Data for the mlh1 rad18 strain (AID 175); details: S. cerevisiae mlh1 rad18 strain growth inhibition; at 50.0 µM; active compounds read high
Summary of the method: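 Read-out is yeast growth inhibition, calculated against vehicle-only controls. The compound was applied to a strain engineered with DNA damage repair alterations.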

Measured: growth inhibition

N[C@H]1c2c(Cl)cccc2C(=O)[C@H]1O
inactive: [1] -3.7% | [2] -1.35% | [3] -23.2% | [4] -4.65% | [5] -2.2% | [6] -49.5%

CC1=NNC(=O)C2CCC(=O)N12 (stereo not given)
inactive: [1] 14.8% | [2] 1% | [3] 7.15% | [4] 11.1% | [5] 12.1% | [6] 22.8%

O=[N+]([O-])c1ccc(OC(=S)N2CCOCC2)cc1
inactive: [1] -7.05% | [2] 9.3% | [3] -8.3% | [4] 0.15% | [5] -10.2% | [6] -0.65%

Nc1nc(N)c(-c2ccc(Cl)cc2)c(CCC(=O)Nc2cccc(C(F)(F)F)c2)n1
inactive: [1] -25.2% | [2] -3.55% | [3] -30% | [4] -0.25% | [5] -17.1% | [6] -21.1%

O=C(Nc1cc(NC(=O)n2nnc3ccccc32)c(Br)cc1Br)n1nnc2ccccc21
inactive: [1] 51.4% | [2] 25% | [3] 27.2% | [4] 24.2% | [5] 2.15% | [6] 27.8%

COc1ccc(SSc2ccc(OC)cc2)cc1
inactive: [1] 25.9% | [2] -1.1% | [3] 12.2% | [4] 1.95% | [5] 6.2% | [6] 18.8%

CCOC(=O)/C(C#N)=C\NC(=O)NC
inactive: [1] 3% | [2] 2.3% | [3] 2.2% | [4] -18.4% | [5] -5.25% | [6] -0.5%

O=C1C2=Cc3ccccc3OC2(O)Oc2cc(O)ccc21 (stereo not given)
inactive: [1] 10.5% | [2] 11.2% | [3] 0.05% | [4] -4.1% | [5] -2.15% | [6] -36.6%

[Cl][Pt+2][Cl].[NH-]CC1(C[NH-])CCC1
inactive: [1] 1.1% | [2] 1.5% | [3] 9.2% | [4] 9% | [5] -18.9% | [6] -40%

Cc1ccc(C)c(NC(=O)Nc2ccc(Nc3ccccc3)cc2)c1
inactive: [1] -6.3% | [2] 12.8% | [3] 15.8% | [4] -18.4% | [5] 17.1% | [6] 33%

Cc1cc(=O)n(NC(N)=O)c(C)c1C(=O)O
inactive: [1] -0.8% | [2] 0.45% | [3] -13.8% | [4] -29.5% | [5] -1.3% | [6] -5.45%

COc1ccc2c(C)[n+]3ccc4cc(OC)c(OC)cc4c3cc2c1 (tested in a mixture with another compound)
inactive: [1] 21.5% | [2] 12.4% | [3] 22.9% | [4] -6.7% | [5] 22.5% | [6] 32.8%

O=C(Nc1ccc2ccccc2c1)c1ccc(Cl)cc1Cl
inactive: [1] -12.1% | [2] 14.2% | [3] -0.7% | [4] -2.85% | [5] 2.45% | [6] -14.8%

[N-]=[N+]=Nc1ccc2[nH]c3ccccc3c(=O)c2c1
inactive: [1] 17.9% | [2] -1.05% | [3] 16.9% | [4] -23.4% | [5] -16.9% | [6] 36.7%

O=S(=O)(CSc1ccccc1)c1ccccc1
inactive: [1] -21.9% | [2] -33.1% | [3] -16.6% | [4] -8.35% | [5] -25.6% | [6] -39.1%

O=[n+]1c2c(n([O-])c3cc(Cl)c(Cl)cc31)CCC2
inactive: [1] 25.4% | [2] -2.4% | [3] 22.9% | [4] 5.05% | [5] 4% | [6] 28.4%

CC(=O)CC(=O)NCCNC(=O)CC(C)=O
inactive: [1] -4.55% | [2] -11.6% | [3] 10.3% | [4] 6.4% | [5] -4.55% | [6] 8.85%

CC1CC(C)OC(C)(Cc2ccccc2)O1 (stereo not given)
inactive: [1] 23.8% | [2] 20.4% | [3] 25.6% | [4] -19.9% | [5] -2.15% | [6] -13.9%

O=Cc1c2c(cc3c1CC1(C3)Cc3cc4c(c(C=O)c3C1)CCCC4)CCCC2
inactive: [1] 5.25% | [2] 11.6% | [3] 4.4% | [4] 25.3% | [5] 17.3% | [6] 25.1%

c1ccc(C[n+]2ccc3c(c2)CCCC3)cc1
inactive: [1] -1% | [2] -13.2% | [3] 27.8% | [4] 17.3% | [5] 19.1% | [6] 6.4%

O=c1c(C(=Nc2ccccc2)c2ccccc2)c[nH]n1-c1ccccc1
inactive: [1] -10.5% | [2] 6.9% | [3] -6% | [4] 17.6% | [5] -15.6% | [6] -12.1%

O=c1oc(-c2cccc(C[n+]3ccccc3)c2)nc2cc(Cl)ccc12
inactive: [1] -14.9% | [2] -6.8% | [3] -11.4% | [4] -0.45% | [5] -7.1% | [6] -4.75%

O=C1CSc2nc3c(I)cc(I)cc3c(=O)n21
inactive: [1] 2.65% | [2] 6.2% | [3] -0.75% | [4] -25.1% | [5] -7.3% | [6] -0.6%

O=C(O)c1ccc(/C=N\N(CCO)C2=NCCN2)cc1
inactive: [1] 0% | [2] -4% | [3] -23.8% | [4] -31.5% | [5] -0.35% | [6] 6.4%

CC(=O)OC1CN(c2ccccc2)CC(OC(C)=O)CN(c2ccccc2)C1 (stereo not given)
inactive: [1] 38.5% | [2] 3.95% | [3] 38% | [4] -24.4% | [5] 2.1% | [6] 31.8%

C=C(S(=O)(=O)c1ccccc1)S(=O)(=O)c1ccccc1 (tested in a mixture with another compound)
active: [1] 92.8% | [2] 97.3% | [3] 96.4% | [4] 98% | [5] 97.8% | [6] 94.9%

CO/N=C(\C([O-])=N\[n+]1cnn(CC(=O)OC(C)(C)C)c1)c1csc(NC(c2ccccc2)(c2ccccc2)c2ccccc2)n1
inactive: [1] 39.5% | [2] 0.75% | [3] 11.1% | [4] 8.3% | [5] 15.3% | [6] -10.1%

COc1ccccc1Oc1ccccc1
inactive: [1] -20.7% | [2] -61.3% | [3] -8.6% | [4] 13.6% | [5] -34% | [6] 20.8%

COC(=O)c1nc(NN)[nH]c(=O)c1C
inactive: [1] -2.1% | [2] -21.1% | [3] -27.6% | [4] 3.35% | [5] -26.6% | [6] -15.1%

CCCCOC(=O)C1CC2CC1C1OC21 (stereo not given)
inactive: [1] -67.6% | [2] -63.3% | [3] -23.7% | [4] -0.3% | [5] -51.9% | [6] -33.5%

O=C(O)c1ccccc1SC(Sc1ccccc1C(=O)O)c1cccs1
inactive: [1] 12.4% | [2] -9.65% | [3] 3.75% | [4] -4.55% | [5] 6.25% | [6] 4%

Cn1ncc(=O)[nH]c1=O
inactive: [1] -15.2% | [2] -5.2% | [3] -23.4% | [4] 10.1% | [5] -9.85% | [6] -10.3%

CC(C)CC1NC(=S)N(c2ccccc2)C1=O (stereo not given)
inactive: [1] -11% | [2] -18.4% | [3] -13.7% | [4] -10.1% | [5] -8.05% | [6] -24.7%

CCOC(=O)C(=[N+]=[N-])C(O)C1OC(c2ccccc2)OCC1O (stereo not given)
inactive: [1] 12.8% | [2] 18.1% | [3] 18.9% | [4] 22.1% | [5] 9.15% | [6] 24.7%

CC(C(=O)O)c1ncnn1-c1ccccc1 (stereo not given)
inactive: [1] -3.35% | [2] 41% | [3] 6.45% | [4] 4.85% | [5] 10.6% | [6] 2.65%

O=C(O)c1cc(Br)sc1Br
inactive: [1] 8.75% | [2] -12.4% | [3] -8.8% | [4] 0.7% | [5] -9.6% | [6] -15.1%

COc1ccc(C(=O)N/N=C/c2cccc3ccccc23)cc1
inactive: [1] -3% | [2] 36.5% | [3] 13% | [4] -23.1% | [5] 43.8% | [6] 33.6%

Cc1ccc(C)c(I)c1
inactive: [1] 7.2% | [2] -3.55% | [3] 6.1% | [4] -9.95% | [5] -2.55% | [6] 14.1%

CCOC(=O)NC(CI)(c1ccccc1)c1ccccc1
inactive: [1] 20.9% | [2] 10.2% | [3] 3.55% | [4] 7.2% | [5] -0.25% | [6] 14.6%

C/C=C/C=C/C(=O)OCC
inactive: [1] 31.8% | [2] -2.25% | [3] -16.4% | [4] -2.4% | [5] 15.2% | [6] 14.3%
